Assay results taken from PubChem BioAssay AID624483 (NMMLSC, 2012).
The campaign covered roughly 360,000 compounds. About 11,000 (3.1%) were called active. Roughly 2% stayed inconclusive and do not appear here. Many of the other results were omitted from the sample, so actives are more common in it than they were. A number with no mark means an inactive call. No stated cut-off is given here; in the data, active means fluorescence intensity above about 16000; inconclusive means no clear call, values can overlap the other calls; inactive means below that.

experiment: counter-screen for toxin protease inhibitors: compound fluorescence, primary screen, artefact control for toxin protease inhibitor project, biochemical, multiplex microsphere, HTS (AID 624483); conditions: compound autofluorescence counterscreen, microsphere flow cytometry; hits give high values

Row | SMILES | fluorescence intensity
1 | COc1ccc(-c2cc3c(c4c2ccn4C)C2CCC3C2)cn1 (centres undefined) | 2710
2 | CCc1ccc(-c2nnn(Cc3nn[nH]n3)n2)cc1 | 20100 (active)
3 | COc1ccc(NC(=O)CSc2nc3ccccc3c(=O)n2C)cc1 | 3680
4 | CCOc1ccccc1NC(=O)c1cccnc1 | 3020
5 | O=C(COc1ccc([N+](=O)[O-])cc1Cl)Nc1ccc2[nH]c(=O)[nH]c2c1 | 4100
6 | CCCOc1cc(C)c(S(=O)(=O)n2nnc3ccccc32)cc1C | 16800 (active)
7 | CC(C)CC(=O)Nc1nnc(S(=O)(=O)N(C)c2ccc(Cl)cc2)s1 | 4020
8 | CCOC(=O)C1C(=O)NCC1c1ccccc1 (centres undefined) | 9370
9 | O=C1CCCN1CCCNc1ncnc2c1[nH]c1ccccc12 | 23000 (active)
10 | CCOC(=O)N1CCC(O)(c2cc(C)c(C)cc2C)CC1 | 23000 (active)
11 | Cc1ccccc1-c1ccc(Nc2ccc(C(=O)N3CCOCC3)cc2)nn1 | 16400 (active)
12 | Cc1cccc(CN2CCN(C3CN(Cc4cn(Cc5cc(C)cc(C)c5)nn4)S(=O)(=O)C3)CC2)c1 (centres undefined) | 4640
13 | Cc1ccc(/C=N/NC(=O)Cn2ccc(C(F)(F)F)n2)o1 | 2150
14 | CCCCC[C@H](C)N1C[C@@H](COCc2ccccc2)Oc2cc(N3CC[C@@H](N(C)C)C3)ccc2S1(=O)=O | 5700
15 | Cc1cccc(C)c1N1CCN(S(=O)(=O)N2CCCCC2)CC1 | 3490
16 | CCOC(=O)c1ccn(S(=O)(=O)c2ccc(C)cc2)c1-c1ccccc1 | 5920
17 | O=c1c([N+](=O)[O-])cccn1Cc1ccc(F)cc1Cl | 4380
18 | CCCc1c(-c2ccccc2F)ncn1Cc1ccccc1OC | 6360
19 | C[C@H]1CN([C@@H](C)CO)C(=O)CCCn2cc(nn2)CO[C@@H]1CN(C)C(=O)Nc1ccccc1 | 2950
20 | C=CCNCCCCOc1ccccc1 | 2600
21 | C#CCCCc1nc2ccccc2c(=O)n1N | 2060
22 | COc1cc(OC)cc(C2=Cc3ccccc3C(CC(=O)c3ccco3)N2c2ccc(-c3cnc(OC)nc3)cc2)c1 (centres undefined) | 5230
23 | Cc1oc(-c2ccccc2F)nc1CS(=O)CC(=O)NCCN1CCCCC1C (centres undefined) | 5840
24 | O=C(Nc1ccc(Cl)cc1)c1cc2nc(C3CC3)cc(C(F)(F)F)n2n1 | 11300

Row | SMILES | fluorescence intensity
25 | O=C(CNC(=O)COc1ccccc1)NCCc1ccccn1 | 3410
26 | CCOc1ccc(NC(=O)CSc2nncn2C)cc1 | 3760
27 | CCOC(=O)N1CCN(c2c(NCCCN3CCCC(C)C3)c(=O)c2=O)CC1 (centres undefined) | 4370
28 | CCc1nc2c(OCCOc3ccc(F)cc3)cccn2c1N(C)C(=O)c1ccccc1F | 3010
29 | CN(C)CCNC(=O)C(C(=O)c1ccccc1)n1ccccc1=O (centres undefined) | 23600 (active)
30 | O=C1NC[C@H](CCCCN2C[C@H](Cc3ccccc3)N(Cc3ccccc3)C(=O)C2=O)N(CCc2ccc(O)cc2)C1=O | 4050
31 | COc1ccc(OC)c(NC(=O)c2cc(-c3cc(F)ccc3OCC3CCCO3)n[nH]2)c1 (centres undefined) | 3690
32 | Cc1ccccc1OCC(=O)NNC(=O)c1ccc(-n2cncn2)c([N+](=O)[O-])c1 | 5300
33 | Cc1cccc(OCC(O)Cn2c(N3CCCCC3)nc3c2c(=O)[nH]c(=O)n3C)c1 (centres undefined) | 4090
34 | CCCNC(=O)c1cc(C2CCCN(C(=O)c3ccc4c(c3)CCO4)C2)on1 (centres undefined) | 3960
35 | Cc1c(S(=O)(=O)NCc2ccccc2)c(=O)n(C)c(=O)n1C | 4270
36 | CCCc1nc2c3ccccc3ccn2c1Cc1ccccc1C(F)(F)F | 5310
37 | COc1cccc(NC(=O)CN(C)C(=O)Cc2ccc(Cl)cc2Cl)c1 | 3890
38 | COc1ccccc1Cc1c(-c2ccc(Cl)cc2)nc2c3ccccc3ccn12 | 6870
39 | COc1ccc2c(c1)C(C)=CC(C)(C)N2C(=O)CNCc1ccc2c(c1)OCO2 | 21400 (active)
40 | O=C(NC(c1ccc(Cl)cc1)c1cnccn1)C1CCN(Cc2ccc(Cl)cc2)CC1 (centres undefined) | 4620
41 | COc1cc(OC)cc(C(=O)NCC(=O)OCc2csc(-c3ccccc3)n2)c1 | 9780
42 | O=C(N1CCOCC1)N1CCOCC1 | 21400 (active)
43 | COc1ccccc1Cc1c(-c2ccc(Cl)cc2)nc2ccc(Cl)cn12 | 8280
44 | Cc1ccc(-c2c[n+](CC(=O)Nc3ccccc3)c3n2CCC3)cc1 | 3860
45 | CC(C)Cn1c(CN(Cc2ccccc2)Cc2ccccc2)nc2c1c(=O)n(C)c(=O)n2C | 5910
46 | CCN(CC)C(=O)C(=O)c1cn(CC(=O)NCc2ccc3c(c2)OCO3)c2ccccc12 | 4830
47 | CC1COC2C(O1)N(S(C)(=O)=O)CCN2S(C)(=O)=O (centres undefined) | 25700 (active)
48 | Cc1ccc(NCc2n[nH]c(=S)n2-c2ccccc2)cc1Cl | 4580

Row | SMILES | fluorescence intensity
49 | CNc1nnc(-c2ccco2)s1 | 4180
50 | CCOC(=O)c1sc(N)c(C#N)c1COC(=O)C1=COCCO1 | 4150
51 | Cc1nn(CC(=O)NCCc2ccccc2)c(=O)c2cc3occc3n12 | 4600
52 | C#CCN(C[C@H]1[C@H](OC(=O)NC2CCCC2)[C@H](OC(=O)NC2CCCC2)C[C@H]2C(=O)N(c3ccccc3)C(=O)[C@@H]12)S(=O)(=O)c1ccc(C)cc1 | 3750
53 | CC(C)c1cc(C(N)=O)c(NC(=O)c2cccc(COc3ccc(Br)cc3)c2)s1 | 22100 (active)
54 | CC(C)c1cccc(-c2csc(C(O)c3ccccc3)n2)c1 (centres undefined) | 3800
55 | O=C(Nc1ccc(N2CCN(C(=O)c3ccccc3)CC2)c(Cl)c1)c1ncn[nH]1 | 4940
56 | COc1ccc(Br)c(Cn2c(C)c(C(=O)NCc3cccs3)sc2=O)c1 | 5140
57 | COC(=O)c1ccc2nc(-c3ccc(Cl)cc3)c(Cc3cccc(F)c3)n2c1 | 6340
58 | O=C(Nc1cccc2cccnc12)c1ccc2sc([C@H]3C[C@H](O)[C@@H](CO)O3)nc2c1 | 3070
59 | CCC(C)(C)c1ccc(OCC(=O)N(C)C)c(C(C)(C)CC)c1 | 4730
60 | CCC1(CC)NC(=O)N(Cc2nc3ccccc3s2)C1=O | 3380
61 | Cc1onc(-c2c(Cl)cccc2Cl)c1C(=O)c1c[nH]c(C(=O)NC2CC2)c1 | 23200 (active)
62 | Cc1ccc(CNC(=O)C2CCN(S(=O)(=O)c3ccc4nc5c(c(C(=O)O)c4c3)CC(C)CC5)CC2)cc1 (centres undefined) | 5690
63 | Cc1ccc(Cc2c(-c3ccco3)nc3ccc(Cl)cn23)cc1 | 5920
64 | O=C1CCCC2=C1C(c1cccs1)n1nc(SCc3ccccc3)nc1N2 (centres undefined) | 23700 (active)
65 | CC(C)NS(=O)(=O)c1ccc(OCC(=O)Nc2ccc3c(c2)OCCO3)cc1 | 4280
66 | Cc1occc1C(=O)Nc1cccc(Cn2cccn2)c1 | 16800 (active)
67 | COc1ccc(/C=C2\CCCC3C2=NN(C(=O)c2scnc2C)C3c2ccc(OC)cc2)cc1 (centres undefined) | 22800 (active)
68 | CCCCCC(=O)Nc1ccc(-c2cn3cccnc3n2)cc1 | 4250
69 | O=C(O)Cc1ccc(NC(=O)C2CCCCC2C(=O)O)cc1 (centres undefined) | 4130
70 | CC1(C(=O)NS(=O)(=O)c2ccccc2)CCN1C(=O)Cc1ccc(-c2ccccc2)cc1 (centres undefined) | 3470
71 | CCOC(=O)C1=C(C)NC(C)=C(C(=O)OCC)C1C1=COCCO1 | 5040
72 | CCc1nc2ccc(C(=O)NCCNC(C)=O)cn2c1N(CC)Cc1cccc(Br)c1 | 3860

Row | SMILES | fluorescence intensity
73 | CCn1c(=N)c(S(=O)(=O)c2ccc(F)cc2)cc2c(=O)n3ccccc3nc21 | 2990
74 | CCS(=O)(=O)Nc1ccc(C2=NN(S(=O)(=O)c3ccc(F)cc3)C(c3ccco3)C2)cc1 (centres undefined) | 17100 (active)
75 | CCNC(=O)C1(C)CCN(Cc2ccc(C(=O)OCC)o2)C1 (centres undefined) | 4060
76 | C[N+](C)(C)CCNC(=O)c1c[nH]c2ccccc12 | 5520
77 | Cc1[nH]c(C)c(S(=O)(=O)N2CCN(c3cccc(C(F)(F)F)c3)CC2)c1C(=O)N1CCCCC1 | 5140
78 | COc1ccc(-n2ncc3c(SCC(=O)NNC(C)=O)ncnc32)cc1 | 3990
79 | COCCOC(=O)C1=C(C)Nc2nc(C)nn2C1c1ccccc1 (centres undefined) | 17100 (active)
80 | COc1ccccc1C(=O)Nc1ccc(Nc2ccccc2)cc1 | 4350
81 | CCOc1cc2[nH]c(=S)n(Cc3ccc(C(=O)NCCOC)cc3)c(=O)c2cc1OCC | 20100 (active)
82 | CC1CCCC(NC(=O)c2cccc(N3CCCC3=O)c2)C1C (centres undefined) | 2560
83 | Cc1ccc(SCC2=NNC(=O)C2)cc1 | 22700 (active)
84 | CCCCC[C@@H]1C=C(C(=O)OCC)[C@H](c2ccccc2)N1S(=O)(=O)c1ccc(C)cc1 | 6420
85 | Oc1c(Cl)cc(Cl)cc1/C=N/c1ncn[nH]1 | 4010
86 | COc1ccc(NC(=O)C2Cc3c(-c4ccc(Cl)cc4)ccnc3O2)cc1 (centres undefined) | 3760
87 | CCOC(=O)C1=CCC2C(=O)N(Cc3ccccc3)C(=O)C12 (centres undefined) | 4910
88 | O=C(Nc1ccccc1)c1ccccc1NC(=O)C(F)(F)F | 9920
89 | CCS(=O)(=O)Nc1cc(C(=O)OC)ccc1C(=O)OC | 20300 (active)
90 | COc1ccccc1CC1(C)C(=O)Nc2ccc(OC(F)(F)F)cc21 (centres undefined) | 3460
91 | CCOc1ccc(OCc2cccc(C(=O)N(CC)CC)c2)cc1 | 2210
92 | OCc1nc(CO)n(Cc2ccccc2)n1 | 20000 (active)
93 | Cc1cc(C)cc(OCC(=O)Nc2cc(NC(=O)COc3cc(C)cc(C)c3)cc(C(=O)O)c2)c1 | 3790
94 | O=C(COc1ccccc1F)Nc1nc(-c2ccccn2)cs1 | 3790
